Assay outcomes (PubChem BioAssay)
In the library only some 1.4% were active in any assay of this set; here they are far more common.
GRK2 inh: human GRK2 inhibition via aptamer displacement; P25098; bead flow cytometry, FAM-aptamer displacement from GRK2; inhibition of aptamer binding, % at 10 µM; hit rate 0.59% among 330,000; AID 488847;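 active means inhibition of aptamer binding above 40%, roughly 3 SD of noise, on plates passing a quality check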;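 further: median bead fluorescence of bound FAM aptamer so fluorescent compounds give negative values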
A3A deaminase: blocks human APOBEC3A ssDNA deamination. AID 493011. hit rate 0.41% among 330,000. recombinant A3A, FAM/TAMRA ssDNA deamination fluorescence. inhibition, % at 20 µM. P31941;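 active means at least 40% inhibition at 20 µM here, with at most 30% in a related deaminase screen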
Target sequence (P31941 whole entry, looked up): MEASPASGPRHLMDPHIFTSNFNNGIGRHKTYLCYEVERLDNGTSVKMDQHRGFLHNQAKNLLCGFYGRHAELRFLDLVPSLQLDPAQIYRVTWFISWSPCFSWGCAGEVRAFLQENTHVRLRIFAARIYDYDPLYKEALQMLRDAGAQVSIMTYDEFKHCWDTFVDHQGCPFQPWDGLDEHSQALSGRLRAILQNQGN
VLA-4 inh: inhibition in a human VLA-4 binding assay; VLA-4 expressing cells, ligand binding flow cytometry; hit rate 0.2% among 330,000; AID 2557; inhibition, % (about 7 µM as worked out from the volumes in the protocol); P13612; in the data active means inhibition above about 50%
A3G deaminase: APOBEC3G (human) deaminase inhibition. Q9HC16. recombinant A3G, ssDNA deamination FAM/TAMRA fluorescence. inhibition, % at 20 µM. hit rate 0.28% among 330,000;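 active means inhibition of at least 40% at 20 µM, with no more than 30% in the related APOBEC3A deaminase screen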
Target sequence (Q9HC16 whole entry, looked up): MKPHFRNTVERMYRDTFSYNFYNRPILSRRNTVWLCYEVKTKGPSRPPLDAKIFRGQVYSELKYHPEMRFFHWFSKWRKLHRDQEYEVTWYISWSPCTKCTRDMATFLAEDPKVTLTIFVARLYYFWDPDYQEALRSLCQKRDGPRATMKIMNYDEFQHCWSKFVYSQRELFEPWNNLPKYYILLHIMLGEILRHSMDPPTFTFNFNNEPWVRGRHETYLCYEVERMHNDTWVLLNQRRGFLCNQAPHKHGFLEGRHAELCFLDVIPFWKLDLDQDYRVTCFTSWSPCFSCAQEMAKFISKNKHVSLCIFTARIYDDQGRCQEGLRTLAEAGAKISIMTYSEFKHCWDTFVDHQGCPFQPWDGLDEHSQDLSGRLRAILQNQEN
APOBEC3G confirm: APOBEC3G (human) deaminase inhibition, confirmed | recombinant A3G ssDNA deaminase, UDG/FAM-TAMRA fluorescence | shares compounds with A3G deaminase | AID 493152 | inhibition, % at 20 µM | hit rate 72% among 890;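 active means inhibition reaching a set limit in any replicate at 20 µM, the limit being 80% of the first screen's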
UDG A3G counter: E. coli UDG inhibition in APOBEC3G counter-screen; UDG counterscreen, FAM/TAMRA oligo fluorescence; 710 tested, under 10 active; shares compounds with A3G deaminase; inhibition, % at 20 µM;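 active means compounds giving 40% or more inhibition at 20 µM in any one of the three replicates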;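 further: inhibitors lower the FAM signal released by uracil excision and alkaline cleavage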
A number is an active result; - = inactive; . = no result given; ! = repeats disagree.

SMILES	GRK2 inh	A3A deaminase	VLA-4 inh	A3G deaminase	APOBEC3G confirm	UDG A3G counter
Cc1ccc(NC(=O)Cn2c(=O)oc3ccccc32)cc1	-	-	-	-	.	.
N#Cc1cc2c([nH]c1=S)CCCC2	-	-	-	67	78	-
N#Cc1cn(CC(=O)O)c2ccccc12	-	-	-	70	-	-
S=c1[nH]nc(-c2ccco2)n1/N=C/c1c(Cl)cccc1Cl	-	-	-	43	71	-
Fc1cccc(-c2n[nH]c(=S)n2-c2ccccc2)c1	-	-	-	41	86	-
Cc1nc(C/C(=N\Nc2ccccc2)c2ccc(O)cc2O)cs1	-	-	-	-	.	.
CS(=O)(=O)c1ccc(-c2nn[nH]n2)cc1	-	-	-	-	.	.
C=CCn1c(SCC(=O)Nc2ncc(Cc3ccc(C)c(Cl)c3)s2)nnc1-c1ccncc1	-	-	-	-	.	.
Cc1cccc(N=Cc2cc3c(cc2[N+](=O)[O-])OCO3)c1	-	-	-	-	.	.
COc1ccc(Cc2nnc(SCC(=O)NCCc3ccccc3)o2)cc1	-	-	-	-	.	.
Nc1nc2c(nc(Br)n2[C@@H]2O[C@@H]3COP(=O)(O)O[C@H]3[C@H]2O)c(=O)[nH]1	-	-	-	-	.	.
O=C1CCCN2N=C(SCC(=O)N3CCCCC3)SC2=N1	-	-	-	-	.	.
NS(=O)(=O)c1ccc(NC(=O)C2CCCN(S(=O)(=O)c3ccc(F)cc3)C2)cc1 (stereo not drawn)	-	-	-	-	.	.
O=C(NC1CCCCC1)N(Cc1nc2ccccc2c(=O)[nH]1)C1CCCCC1	-	-	-	-	.	.
CC(C)CC(=O)Nc1ccc2ccccc2c1	-	-	-	-	.	.
COc1ccccc1NNC(=O)C(O)(c1ccccc1)c1ccccc1	-	-	-	56	-	.
O=C1CC(C(=O)O)C2(CCCC2)O1 (stereo not drawn)	-	-	-	-	.	.
Cn1cccc1/C=N/n1c(-c2ccco2)n[nH]c1=S	-	-	-	44	80	-
CCSc1nc2cc(S(=O)(=O)N3CCOCC3)ccc2o1	-	-	-	62	45	-
Cc1ccc(NC(=O)N(Cc2cc3cc(C)cc(C)c3[nH]c2=O)CC2COCCO2)cc1 (stereo not drawn)	-	-	-	-	.	.
COc1ccc2[nH]c3c(c2c1)CCN1C(=O)C(CC(=O)NC(C)(C)C)C[C@H](C(=O)N2CCOCC2)[C@@]31CCC1CCCC1 (stereo partly drawn)	-	-	.	-	.	.
O=C(CN1CCN(c2ccc(O)cc2)CC1)Nc1ccc(SC(F)F)cc1	-	-	-	43	-	.
Cc1nc2ccc(Nc3nc4cc(S(=O)(=O)N5CCOCC5)ccc4o3)cc2s1	-	-	-	56	47	-
C/C(=N\n1c(C)cc(C)c(C#N)c1=O)c1cccs1	-	-	-	-	.	.
Cc1ccc(/C=N/n2c(-c3ccco3)n[nH]c2=S)cc1	-	-	-	40	66	-
SMILES	GRK2 inh	A3A deaminase	VLA-4 inh	A3G deaminase	APOBEC3G confirm	UDG A3G counter
O=C(Nc1ccc(Cl)cc1Cl)C1CCCO1 (stereo not drawn)	-	-	-	-	.	.
Cc1ccc(NC(=O)c2ccc(Cl)c(N3C(=O)C=CC3=O)c2)cc1	-	-	-	46	53	-
COc1ccc2c(CCNC(=O)Nc3ccccc3)c[nH]c2c1	-	-	-	-	.	.
Cc1occc1-c1n[nH]c(=S)n1-c1ccccc1	-	-	-	42	14	-
O=c1cc(CN2CCN(c3ccc(O)cc3)CC2)nc2scc(-c3ccccc3)n12	-	-	-	73	-	.
CCc1cc(/C(Cc2ccccn2)=N\Nc2ccccc2)c(O)cc1O	-	-	-	42	-	-
O=C(CC1CCCC1)Nc1ccc(Br)cc1	-	-	-	-	.	.
Cc1ccc(N2NC(=O)/C(=C/c3ccc(-c4ccc(Cl)c(C(=O)O)c4)o3)C2=O)cc1C	-	-	-	-	.	.
COc1ccc(OC)c2c1C(=O)C(Cl)=C(Cl)C2=O	-	-	-	88	92	-
c1ccc(CCc2nn3c(C4COc5ccccc5O4)nnc3s2)cc1 (stereo not drawn)	-	-	-	48	31	-
COC(=O)[C@H](CC(C)C)NC(=O)c1cc2c(cn1)[nH]c1ccccc12	-	-	-	58	63	.
Cc1ccc(CN(Cc2ccccc2)C(=S)NCC(=O)NCc2cccnc2)o1	-	-	-	45	-	-
Cc1cc(-c2ccco2)c(C#N)c2nc3ccccc3n12	-	-	-	53	47	.
Cc1ccsc1/C=N/n1c(-c2ccco2)n[nH]c1=S	-	-	-	42	77	-
O=C(Cn1c(=O)oc2ccccc21)Nc1n[nH]c(=S)s1	-	-	-	81	90	-
Cc1ccc(-n2c(-c3ccco3)n[nH]c2=S)cc1	-	-	-	45	72	-
COc1ccccc1-c1nn2c(C3COc4ccccc4O3)nnc2s1 (stereo not drawn)	-	-	-	51	-	-
Cc1ccc(F)cc1NC(=O)N1CCN(C2c3ccccc3-c3ccccc32)CC1	-	-	-	-	.	.
Cn1cc(/C=C/c2cc[n+](C)cc2)c2cc(F)ccc21	-	.	-	.	.	.
Cc1nc(NC(=O)COC(=O)C(C)NC(=O)c2ccccc2)c(Cl)cc1Cl (stereo not drawn)	-	-	-	-	.	.
Cc1nc([N+](=O)[O-])c(SCC(N)=O)n1Cc1ccccc1	-	-	-	-	.	.
O=C(CSc1ccc2nnc(-c3ccccn3)n2n1)Nc1ccc2c(c1)OCO2	-	-	-	-	.	.
Nc1n[nH]c(=S)n1-c1ccc(Cl)cc1	-	-	-	52	63	-
Cn1nc(NC(=O)CC23CC4CC(CC(C4)C2)C3)c2c(F)cccc21	-	-	-	-	.	.
Cc1sc(NC(=O)c2ccccc2)c(C(=O)c2ccccc2)c1C	-	-	-	50	37	-
SMILES	GRK2 inh	A3A deaminase	VLA-4 inh	A3G deaminase	APOBEC3G confirm	UDG A3G counter
O=S(=O)(c1c(F)cccc1F)N1CCCC2CCCCC21 (stereo not drawn)	-	-	-	53	-	-
CC(C)OC(=O)c1ccc2nc3ccccc3nc2c1	-	-	-	64	-	-
Cc1ccc(NC(=O)c2cc(S(=O)(=O)N3CCCCC3)ccc2N2CCOCC2)cc1F	-	-	-	-	.	.
O=C(COc1ccc(Cl)cc1)Nc1cccc(-c2ccc3nncn3n2)c1	-	-	-	-	.	.
S=c1[nH]nc(-c2ccccc2)n1C1C=CCCC1 (stereo not drawn)	-	-	-	42	79	-
COC(=O)C1=C(O)/C(=C\c2ccc(CNS(=O)(=O)c3ccc(Cl)cc3)o2)N=C1C	-	-	-	-	.	.
COc1ccc(S(=O)(=O)n2nc(OC(=O)c3cccs3)cc2N)cc1	-	-	-	54	-	.
COCCCn1c(=NC(=O)c2ccccc2)c(C#N)cc2c(=O)n3cccc(C)c3nc21	-	-	-	46	-	-
COc1ccnc(N2CCN(c3cccc(C(F)(F)F)c3)CC2)c1C#N	-	-	-	47	-	.
O=S(=O)(Nc1cc(Sc2ncn[nH]2)c(O)c2ccccc12)c1ccccc1	.	-	.	61	89	-
COc1cccc2c1C(=O)c1ccc3ccccc3c1C2=O	-	-	-	65	22	-
O=C(c1ccccc1Cc1ccccc1)N1CCN(S(=O)(=O)c2ccccc2Br)CC1	-	-	-	-	.	.
O=C(O)c1ccc2c3c(ncnc13)-c1ccccc1C2=O	-	-	-	61	41	-
